Measurements as given in PubChem BioAssay (Tox21).
Inconclusive results are not listed. Activity calls are given as the source filed them. Unless noted, calls come from the whole dose curve; as a rule, active = well fitted curve in the direction sought with a large enough effect in the repeat runs; inconclusive = weak or mixed curves; inactive = no such curve, though single readings can be large; an effect the other way counts as inactive or inconclusive.

Columns and labels:
[1] = qHTS assay to identify small molecule agonists of the hypoxia (HIF-1) signaling pathway - cell viability counter screen (AID 1224844; calls by dose curve; note: nearly all actives have a fitted effect of over 50% in size; note: potency is the fitted concentration of half-maximal effect)
Outline: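 Tox21 10K compounds were added to HRE-bla ME-180 cells (0.5% dialyzed FBS) and incubated 17 hrs at 37C; ATP-based CellTiter-Glo luminescence then reported cell viability in the same wells.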

[2] = qHTS assay to identify small molecule agonists of H2AX (AID 1224845; active = well fitted activation curve with a large enough effect in the signal ratio in the repeat runs, not every such curve was filed as active; the % refers to the signal ratio)
Outline: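 Phospho-H2AX Ser139 measured by HTRF (ex 320 nm; em 665 and 620 nm) after 24 hr antibody incubation. Compounds, 15 concentrations, 0.76% DMSO, were applied to CHO-K1 cells for 3hr at 37C before lysis.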

[3] = qHTS assay to identify small molecule antagonists of the estrogen related receptor (ERR) signaling pathway from Tox21 library (AID 1224848); note: nearly all actives have a fitted effect of over 50% in size; note: potency is the fitted concentration of half-maximal effect
Outline: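 Antagonist-mode screen of the Tox21 10K library in an NTP-provided ERR reporter cell line; 18 h compound exposure at 37 C, luminescence measured with ONE-Glo.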

[4] = qHTS assay to identify small molecule agonists of the estrogen related receptor (ERR) signaling pathway from Tox21 library (AID 1224849; calls by dose curve; note: nearly all actives have a fitted effect of over 15% in size); settings: ERR reporter cell line, ONE-Glo luciferase, 18 h; at 92.4 µM (top of the series) unless noted
Outline: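 Agonist signal is luciferase luminescence from an ERR reporter cell line treated 18 h at 37 C with DMSO-dissolved compounds, read 30 min after ONE-Glo addition at room temperature.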

[5] = qHTS RealTime-Glo MT Cell Viability Assay in HepG2 cells - 24 hour (AID 1224867); note: nearly all actives have a fitted effect of over 50% in size
Outline: (§1)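 Luminescence read-out: viable HepG2 cells reduce a prosubstrate to a NanoLuc substrate, giving a signal proportional to live cell number. Reads taken at 0, 8, 16, 24, 32 and 40 h of compound exposure at 37 C.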

[6] = qHTS RealTime-Glo MT Cell Viability Assay in HEK293 cells - 32 hour (AID 1224868); note: top concentration of the series differs between compounds; nearly all actives have a fitted effect of over 50% in size
Outline: (§2)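 Nonlytic real-time viability readout: viable cells convert prosubstrate to NanoLuc substrate, giving luminescence proportional to live cell number. HEK293, 600 cells/well, compound added after 5 h, continuous culture at 37 C.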

[7] = A CellTox Green Cytotoxicity Assay to monitor cytotoxicity in HEK293 cells - 0 hour (AID 1224869); note: nearly all actives have a fitted effect of over 50% in size
Outline: (§3)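 Cytotoxicity was tracked continuously in HEK293 cells by a DNA-binding dye excluded from viable cells. Compounds were transferred in DMSO 5 h after seeding; fluorescence was recorded at intervals up to 40 h.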

[8] = qHTS RealTime-Glo MT Cell Viability Assay in HepG2 cells - 40 hour (AID 1224870); note: nearly all actives have a fitted effect of over 50% in size
Outline: (§4)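 Real-time viability: cells seeded at 600 per well together with NanoLuc and cell-permeant prosubstrate, compounds added after 5 h incubation. Luminescence tracked at 0, 8, 16, 24, 32 and 40 h of exposure.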

[9] = A CellTox Green Cytotoxicity Assay to monitor cytotoxicity in HEK293 cells - 40 hour (AID 1224871); note: nearly all actives have a fitted effect of over 45% in size
Outline: as §3

[10] = qHTS RealTime-Glo MT Cell Viability Assay in HEK293 cells - 16 hour (AID 1224872)
Outline: as §2

[11] = qHTS RealTime-Glo MT Cell Viability Assay in HEK293 cells - 40 hour (AID 1224874); settings: RealTime-Glo luminescence; max response: stronger effect = lower value; note: nearly all actives have a fitted effect of over 50% in size; note: potency is the fitted concentration of half-maximal effect
Outline: (§5)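 Nonlytic bioluminescent viability monitoring. HEK293 at 600 cells/well with reagent; 5 h settle; compound transfer by pintool; plates held at 37 C and read at set time points.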

[12] = A CellTox Green Cytotoxicity Assay to monitor cytotoxicity in HEK293 cells - 24 hour (AID 1224875); note: nearly all actives have a fitted effect of over 45% in size
Outline: as §3

[13] = A CellTox Green Cytotoxicity Assay to monitor cytotoxicity in HepG2 cells - 16 hour (AID 1224876); note: nearly all actives have a fitted effect of over 45% in size
Outline: (§6)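 Real-time, homogeneous cytotoxicity readout: dead-cell DNA staining by CellTox Green in HepG2 monolayers, fluorescence measured at timed intervals up to 40 h of continuous compound exposure.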

[14] = qHTS RealTime-Glo MT Cell Viability Assay in HepG2 cells - 32 hour (AID 1224877); note: nearly all actives have a fitted effect of over 55% in size
Outline: as §1

[15] = A CellTox Green Cytotoxicity Assay to monitor cytotoxicity in HepG2 cells - 24 hour (AID 1224878); note: nearly all actives have a fitted effect of over 45% in size
Outline: as §6

[16] = A CellTox Green Cytotoxicity Assay to monitor cytotoxicity in HepG2 cells - 40 hour (AID 1224879); note: nearly all actives have a fitted effect of over 40% in size
Outline: as §6

[17] = qHTS RealTime-Glo MT Cell Viability Assay in HEK293 cells - 0 hour (AID 1224880); note: nearly all actives have a fitted effect of over 45% in size; note: potency is the fitted concentration of half-maximal effect
Outline: as §5

[18] = qHTS assay to identify small molecule agonists of H2AX - cell viability counter screen (AID 1224847; calls by dose curve;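 note: wild-type CHO-K1 cells; top concentration of the series differs between compounds; nearly all actives have a fitted effect of over 30% in size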)
Outline: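 CHO-K1 wt, 1000 cells/well, o/n 37C; cpds 15 conc, 3 h 37C, 0.76% DMSO; CellTiter-Glo, 30 min RT, luminescence.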

[19] = qHTS RealTime-Glo MT Cell Viability Assay in HepG2 cells - 8 hour (AID 1224873); note: nearly all actives have a fitted effect of over 55% in size
Outline: as §4

[20] = qHTS assay to identify small molecule agonists of the hypoxia (HIF-1) signaling pathway (AID 1224846; active = well fitted activation curve with a large enough effect in the signal ratio in the repeat runs, not every such curve was filed as active; the % refers to the signal ratio)
Outline: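 Steps: seed ME-180 HRE-bla cells (2,000/well, 0.5% dialyzed FBS); incubate 5 hrs at 37C; pin-transfer compounds or DMSO; incubate 17 hrs; add LiveBLAzer B/G substrate CCF4-AM; measure reporter activation by FRET.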
% is set by controls: 0 for no effect and ±100 for the full control effect.

Cc1ccccn1
inactive: Potency [1] | Potency [2] | Potency [3] | activity change, positive = activation [4] 1.44% | Potency [5] | Potency [6] | Potency [7] | Potency [8] | Potency [9] | Potency [10] | max response [11] 4.7% | Potency [12] | Potency [13] | Potency [14] | Potency [15] | Potency [16] | Potency [17]

O=C(O)[C@@H]1[C@H]2C[C@H]3c4[nH]c5ccccc5c4CCN3C[C@@H]2CC[C@@H]1O
inactive: Potency [1] | Potency [2] | Potency [18] | Potency [3] | activity change, positive = activation [4] 1.64% [at 42.5 µM] | Potency [5] | Potency [6] | Potency [7] | Potency [8] | Potency [10] | Potency [19] | max response [11] 1.89% | Potency [12] | Potency [14] | Potency [17]

CN(C)CC/C=C1\c2ccccc2COc2ccccc21
inactive: Potency [1] | Potency [2] | Potency [18] | Potency [5] | Potency [6] | Potency [7] | Potency [8] | Potency [10] | Potency [19] | Potency [12] | Potency [13] | Potency [14] | Potency [15] | Potency [17]

O=C(O)c1cccc(N(Cc2cccnc2)c2ccc(OC(F)F)c(OC(F)F)c2)c1
active: Potency [3] 61.1 µM | Potency [17] 19.5 µM
inactive: Potency [1] | Potency [2] | Potency [18] | activity change, positive = activation [4] -33.2% | Potency [6] | Potency [7] | Potency [9] | Potency [10] | max response [11] -2.06% | Potency [12] | Potency [13] | Potency [15] | Potency [16]

Cc1ccc(C(=O)C(C)CN2CCCCC2)cc1 (stereo not given)
inactive: Potency [1] | Potency [2] | Potency [3] | activity change, positive = activation [4] 4.97% [at 42.5 µM] | Potency [5] | Potency [7] | Potency [8] | Potency [9] | Potency [10] | max response [11] 11.5% | Potency [12] | Potency [13] | Potency [14] | Potency [15] | Potency [16] | Potency [17]

O=C(O)Cn1c(C(=O)Nc2nc(-c3ccccc3Cl)cs2)cc2ccccc21
inactive: Potency [2] | Potency [3] | Potency [5] | Potency [6] | Potency [7] | Potency [8] | Potency [9] | max response [11] -2.19% | Potency [12] | Potency [13] | Potency [14] | Potency [15] | Potency [16]
active: Potency [1] 8.49 µM

CC(=O)N(O)CCCCCNC(=O)CCC(=O)N(O)CCCCCNC(=O)CCC(=O)N(O)CCCCCN
active: Potency [3] 26.6 µM | Potency [11] 21.3 µM
inactive: Potency [1] | outcome [20] | Potency [18] | activity change, positive = activation [4] -34.7% [at 42.5 µM] | Potency [5] | Potency [7] | Potency [8] | Potency [9] | Potency [10] | Potency [19] | Potency [12] | Potency [13] | Potency [14] | Potency [15] | Potency [16] | Potency [17]

COc1ccc([C@@H]2Sc3ccccc3N(CCN(C)C)C(=O)[C@@H]2OC(C)=O)cc1
active: Potency [1] 21.3 µM | Potency [3] 16.8 µM
inactive: Potency [2] | Potency [18] | activity change, positive = activation [4] -33.7% [at 42.5 µM] | Potency [5] | Potency [7] | Potency [8] | Potency [9] | Potency [19] | Potency [12] | Potency [13] | Potency [14] | Potency [15] | Potency [16] | Potency [17]

CCN(CC)C(C)=O
inactive: Potency [1] | Potency [2] | Potency [18] | Potency [3] | activity change, positive = activation [4] 2.9% | Potency [5] | Potency [6] | Potency [7] | Potency [8] | Potency [10] | Potency [19] | max response [11] 1.69% | Potency [13] | Potency [14] | Potency [15] | Potency [16] | Potency [17]

CCOc1ccc2[nH]cc(C(=O)NCc3ccccc3)c(=O)c2n1
active: Potency [3] 24.3 µM
inactive: Potency [1] | outcome [20] | Potency [18] | activity change, positive = activation [4] -48.4% | Potency [5] | Potency [6] | Potency [7] | Potency [8] | Potency [9] | Potency [10] | Potency [13] | Potency [14] | Potency [15] | Potency [16] | Potency [17]

CN(C(=O)CCCOc1ccc2[nH]c(=O)ccc2c1)C1CCCCC1
inactive: Potency [1] | Potency [2] | Potency [18] | activity change, positive = activation [4] -12.9% [at 42.5 µM] | Potency [5] | Potency [7] | Potency [8] | Potency [9] | Potency [12] | Potency [13] | Potency [14] | Potency [15] | Potency [16] | Potency [17]

CN(C)C/C=C(/c1ccc(Br)cc1)c1cccnc1
inactive: Potency [1] | Potency [2] | Potency [18] | Potency [5] | Potency [7] | Potency [8] | Potency [9] | Potency [19] | Potency [12] | Potency [13] | Potency [14] | Potency [15] | Potency [16] | Potency [17]

C1=Cc2ccccc2C1
inactive: Potency [1] | outcome [20] | Potency [18] | Potency [3] | activity change, positive = activation [4] 2.75% | Potency [5] | Potency [7] | Potency [8] | Potency [9] | Potency [10] | max response [11] 6.96% | Potency [12] | Potency [13] | Potency [14] | Potency [15] | Potency [17]

N[C@H]1C(O)O[C@H](CO)[C@H](O)[C@@H]1O (stereo not given in full)
inactive: Potency [1] | outcome [20] | Potency [3] | activity change, positive = activation [4] 1.03% | Potency [5] | Potency [6] | Potency [7] | Potency [8] | Potency [9] | Potency [10] | Potency [19] | max response [11] 9.12% | Potency [12] | Potency [13] | Potency [14] | Potency [15] | Potency [17]

CC(=O)N(CC(=O)N(C)C)c1ccccc1
inactive: Potency [1] | Potency [18] | Potency [3] | activity change, positive = activation [4] 0.995% [at 42.5 µM] | Potency [5] | Potency [7] | Potency [8] | Potency [9] | Potency [10] | Potency [19] | max response [11] 1.18% | Potency [12] | Potency [13] | Potency [14] | Potency [15] | Potency [17]
